tested on: BMX; details: concentration: 1 μM, replicates: in singlicate; n = 1
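Also: KINOMEscan kinase panel screen.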

Going from `COc1ccc(Nc2nccc(N3CCC(NC(=O)c4cccc(NC(C)=O)c4)C3)n2)cc1` (centres unmarked) [GSK1379732] to `COc1ccc(Nc2nccc(N3CCC(NC(=O)Nc4ccc5c(c4)OCO5)C3)n2)cc1` (centres unmarked) [GSK1379745], the “%Inh” value falls from 16% to 13%.

Compared with `CC(=O)Nc1n[nH]c2ncc(-c3ccccc3)cc12` [SB-548492], `CCc1nc(-c2cccc(C)c2)c(-c2ccnc(NC(=O)c3ccccc3)c2)s1` is lower in “%Inh” value: 13% for the first, 0% for the second.

Going from `CCCc1ccc(S(=O)(=O)NC2CCN(c3ccnc(Nc4ccc(OC)cc4)n3)C2)cc1` (centres unmarked) [GSK1379737] to `O=C(Nc1ccccc1F)NC1CCN(c2ccnc(Nc3ccc(F)cc3)n2)C1` (centres unmarked) [GSK1379722], the “%Inh” value rises from 0% to 7%.

Going from `Nc1nccc2scc(-c3ccc4c(c3)CCN4C(=O)Cc3cc(F)ccc3F)c12` [GSK2587663] to `Cl.Fc1ccccc1COc1ccc(Nc2ncnc3ccc(-c4nnc(C(F)(F)F)o4)cc23)cc1Cl` [GW424170], the “%Inh” value falls from 23% to 1%.

Going from `CS(=O)(=O)CCNCc1nc(-c2ccc3ncnc(Nc4ccc(OCc5cccc(F)c5)c(Cl)c4)c3c2)cs1.Cl` [GW583340] to `Clc1cc(Nc2ncnc3cc[nH]c23)ccc1OCc1ccccn1`, the “%Inh” value rises from 0% to 20%.

Compared with `COc1ccc(NC(=O)Nc2ccc(C)c(-c3ccc(C(=O)Nc4ccncc4)cc3)c2)cc1` [GSK1398475], `Cc1ccc(NC(=O)c2cccc(C#N)c2)cc1-c1ccc(C(=O)Nc2ccncc2)cc1` [GSK1398463] is higher in “%Inh” value: 14% for the first, 26% for the second.

Compared with `FC(F)(F)c1cc(Nc2nccc(-c3c(-c4ccc(Cl)cc4)nn4ncccc34)n2)ccc1Cl` [GW829351], `Clc1cccc(-c2nc(Nc3ccncc3)c3ccccc3n2)c1` [GW873004] is higher in “%Inh” value: 0% for the first, 43% for the second.

First: Cl.Cl.c1ccc(-c2cc3ccncc3cc2OC2CCNCC2)cc1 [GSK1122999]
Second: Nc1nc(-c2ccc3c(N)n[nH]c3c2)cc(N2CCC[C@@H](C(=O)Nc3ccccc3)C2)n1.O=C(O)C(F)(F)F.O=C(O)C(F)(F)F [GSK2288359]
The “%Inh” value of the first is higher: 17% for the first, 0% for the second.

First: Nc1nc(-c2ccc3c(N)n[nH]c3c2)cc(N2CCCCC2)n1 [GSK2228768]
Second: CC(C)N1CCC(n2cnc(-c3ccc(F)cc3)c2-c2ccnc(N)n2)CC1 [SB-223132]
The “%Inh” value of the first is lower: 0% for the first, 9% for the second.

Going from `COc1cc2c(Nc3cccc(NC(=O)c4ccccc4)c3)ncnc2cc1OCCCN1CCOCC1` [GSK223810] to `COC(=O)c1cccc(NC(=O)NCCNc2ccnc(Nc3ccc(F)cc3)n2)c1` [GSK1379883], the “%Inh” value falls from 33% to 21%.

Going from `CSc1ccc(NC2=C(c3ccccc3Cl)C(=O)NC2=O)cc1` [SB-342411] to `Cc1ccc(C)c(NC(=O)NCCNc2ccnc(Nc3ccc(F)cc3)n2)c1` [GSK1379878], the “%Inh” value falls from 34% to 0%.

For `CCC(CC)(CC)n1cnc2c(N)ncnc21` [SKF-97620], the “%Inh” value was 0%.

tested on: BRAF; details: concentration: 1 μM, replicates: in singlicate; n = 1

`N#Cc1ccc(Oc2ccc(Nc3ncnc4cc[nH]c34)cc2Cl)cc1` and `Clc1cc(Nc2ncnc3cc[nH]c23)ccc1OCc1ccccn1` are the same in “%Inh” value: 0% for the first, 0% for the second.

`Cc1cc(N2CCC(NS(=O)(=O)c3ccc(F)cc3)CC2)nc(Nc2cccc(C#N)c2)n1.O=C(O)C(F)(F)F` [GSK1653537] and `CCCc1ccc(S(=O)(=O)NC2CCN(c3ccnc(Nc4ccc(OC)cc4)n3)C2)cc1` (centres unmarked) [GSK1379737] are the same in “%Inh” value: 0% for the first, 0% for the second.

Compared with `O=C(NCCCN1CCCC1=O)c1cnc(NCc2cc(Cl)ccc2Cl)nc1NC1CCNCC1`, `O=C(Nc1ccccc1F)NC1CCN(c2ccnc(Nc3ccc(F)cc3)n2)C1` (centres unmarked) [GSK1379722] is lower in “%Inh” value: 39% for the first, 7% for the second.

`c1ccc(-c2ccc3c(-c4ccnc(Nc5ccc6c(c5)OCCO6)n4)cnn3n2)cc1` [GW818941] and `FC(F)(F)c1cc(Nc2nccc(-c3c(-c4ccc(Cl)cc4)nn4ncccc34)n2)ccc1Cl` [GW829351] are the same in “%Inh” value: 0% for the first, 0% for the second.

Going from `CNc1nccc(-c2c(-c3ccc(F)cc3)ncn2CCCN2CCOCC2)n1` [SB-222516] to `CC(C)N1CCC(n2cnc(-c3ccc(F)cc3)c2-c2ccnc(N)n2)CC1` [SB-223132], the “%Inh” value falls from 6% to 0%.

`C[C@@H]1CCN(C(=O)CO)C[C@@H]1N(C)c1ncnc2[nH]ccc12` and `COc1ccc(Nc2nccc(N3CCC(NC(=O)c4cccc(NC(C)=O)c4)C3)n2)cc1` (centres unmarked) [GSK1379732] are the same in “%Inh” value: 0% for the first, 0% for the second.

`Cn1ccc2ncnc(Oc3ccc(NC(=O)Nc4cccnc4)c(Cl)c3)c21` and `O=C(CCO)NCCn1ccc2ncnc(Nc3ccc(Oc4cccc(C(F)(F)F)c4)c(Cl)c3)c21` are the same in “%Inh” value: 0% for the first, 0% for the second.

Compared with `O=C(c1ccc(-c2cc(-c3c[nH]nc3-c3ccccn3)ccn2)cc1)N1CCCC1` [GW792479], `CCc1nc(-c2cccc(C)c2)c(-c2ccnc(NC(=O)c3ccccc3)c2)s1` is higher in “%Inh” value: 0% for the first, 17% for the second.

Going from `O=C(Nc1n[nH]c2nc(-c3ccco3)c(Br)cc12)c1ccc(CN2CCCC2)cc1.O=C(O)[C@H](O)[C@@H](O)C(=O)O` [SB-742352] to `Nc1nc(-c2ccc3c(N)n[nH]c3c2)cc(N2CCC[C@@H](C(=O)Nc3ccccc3)C2)n1.O=C(O)C(F)(F)F.O=C(O)C(F)(F)F` [GSK2288359], the “%Inh” value rises from 0% to 5%.

`Nc1n[nH]c2nnc(-c3ccccc3)cc12` [SB-517389] and `CC(=O)Nc1n[nH]c2ncc(-c3ccccc3)cc12` [SB-548492] are the same in “%Inh” value: 0% for the first, 0% for the second.

`Oc1ccc2ncnc(Nc3ccc(OCc4ccccc4)cc3)c2c1` [GI262866] and `Cl.Fc1ccccc1COc1ccc(Nc2ncnc3ccc(-c4nnc(C(F)(F)F)o4)cc23)cc1Cl` [GW424170] are the same in “%Inh” value: 0% for the first, 0% for the second.

`Nc1nc(-c2cccnc2)c(-c2ccnc3ccccc23)s1` [GW684083] and `Clc1cccc(-c2nc(Nc3ccncc3)c3ccccc3n2)c1` [GW873004] are the same in “%Inh” value: 0% for the first, 0% for the second.

Going from `COc1ccc(Nc2nccc(N3CCC(NC(=O)Nc4ccc5c(c4)OCO5)C3)n2)cc1` (centres unmarked) [GSK1379745] to `COC(=O)c1cccc(NC(=O)NCCNc2ccnc(Nc3ccc(F)cc3)n2)c1` [GSK1379883], the “%Inh” value falls from 2% to 0%.

Compared with `Nc1nccc2scc(-c3ccc4c(c3)CCN4C(=O)Cc3cc(F)ccc3F)c12` [GSK2587663], `CS(=O)(=O)CCNCc1nc(-c2ccc3ncnc(Nc4ccc(OCc5cccc(F)c5)c(Cl)c4)c3c2)cs1.Cl` [GW583340] is lower in “%Inh” value: 3% for the first, 0% for the second.

Compared with `COc1ccc(NC(=O)Nc2ccc(C)c(-c3ccc(C(=O)Nc4ccncc4)cc3)c2)cc1` [GSK1398475], `Cc1ccc(NC(=O)c2cccc(C#N)c2)cc1-c1ccc(C(=O)Nc2ccncc2)cc1` [GSK1398463] is higher in “%Inh” value: 0% for the first, 29% for the second.

Going from `Cl.Cl.c1ccc(-c2cc3ccncc3cc2OC2CCNCC2)cc1` [GSK1122999] to `COc1cc2c(Nc3cccc(NC(=O)c4ccccc4)c3)ncnc2cc1OCCCN1CCOCC1` [GSK223810], the “%Inh” value rises from 0% to 34%.

`Nc1nc(-c2ccc3c(N)n[nH]c3c2)cc(N2CCCCC2)n1` [GSK2228768] and `Cc1ccc(C)c(NC(=O)NCCNc2ccnc(Nc3ccc(F)cc3)n2)c1` [GSK1379878] are the same in “%Inh” value: 0% for the first, 0% for the second.

Compared with `CSc1ccc(NC2=C(c3ccccc3Cl)C(=O)NC2=O)cc1` [SB-342411], `CCC(CC)(CC)n1cnc2c(N)ncnc21` [SKF-97620] is lower in “%Inh” value: 21% for the first, 10% for the second.
